AHR activator: human AHR activation; P35869; AHR-responsive luciferase reporter cells, luminescence; 320,000 tested, 2.5% active; activation, % at 5 µM; in the data active means activation above about 47%
Target sequence (P35869 whole entry, looked up): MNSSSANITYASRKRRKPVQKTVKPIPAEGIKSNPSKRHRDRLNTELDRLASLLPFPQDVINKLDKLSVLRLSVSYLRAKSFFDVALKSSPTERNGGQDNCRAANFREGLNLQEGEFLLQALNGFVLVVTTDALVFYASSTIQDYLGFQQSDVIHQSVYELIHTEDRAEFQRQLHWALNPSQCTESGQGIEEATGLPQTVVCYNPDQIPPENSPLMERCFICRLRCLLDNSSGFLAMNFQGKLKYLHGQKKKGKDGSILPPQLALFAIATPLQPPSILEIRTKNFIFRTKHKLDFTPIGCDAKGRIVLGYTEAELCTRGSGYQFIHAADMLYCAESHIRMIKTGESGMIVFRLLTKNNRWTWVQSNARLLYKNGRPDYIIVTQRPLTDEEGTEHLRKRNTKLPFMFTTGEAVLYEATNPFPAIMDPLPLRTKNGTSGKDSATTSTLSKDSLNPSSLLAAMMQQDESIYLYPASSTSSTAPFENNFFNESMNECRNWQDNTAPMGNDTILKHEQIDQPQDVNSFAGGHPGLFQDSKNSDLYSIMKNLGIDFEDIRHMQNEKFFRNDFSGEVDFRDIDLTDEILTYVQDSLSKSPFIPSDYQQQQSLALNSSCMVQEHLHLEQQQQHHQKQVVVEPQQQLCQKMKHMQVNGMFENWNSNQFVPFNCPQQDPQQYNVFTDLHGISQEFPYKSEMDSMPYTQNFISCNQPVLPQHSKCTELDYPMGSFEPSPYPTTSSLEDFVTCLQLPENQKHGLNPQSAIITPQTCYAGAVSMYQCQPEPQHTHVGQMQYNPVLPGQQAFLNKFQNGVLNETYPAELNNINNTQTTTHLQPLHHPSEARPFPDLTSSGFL
hcDAF-12 act: activates DAF-12 receptor from parasite H. contortus; HEK293 hcDAF-12 lit1-tk-luc reporter, luminescence; 0% DMSO, 100% Δ7-dafachronic acid; activation, % at 6.8 µM; 370,000 tested, 1.4% active; AID 652067;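 active means activation above the mean of all tested compounds plus 3 SD, cut at about 5.5% in these data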
hgDAF-12 ag: hgDAF-12 agonism, primary luciferase screen | HEK293 GAL4-hgDAF12 UAS-luciferase reporter, agonist luminescence; normalized to butyrate control | activation, % at 6.8 µM | 370,000 tested, 1.8% active | AID 687014;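 active means activation above a cutoff set at the mean of all screened compounds plus 3 SD, cut at about 10% in these data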
ssDAF12 agonist: activators of S. stercoralis DAF-12 nuclear receptor | HEK293 ssDAF-12/GRIP1 lit1-tk-luc reporter, luminescence; % of 3 µM dafachronic acid response | activation, % at 6.8 µM | 370,000 tested, 1% active | AID 652126;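 active means activation above the mean over all tested compounds plus 3 SD, cut at about 0.9% in these data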
DAX1 inh-1: inhibitors of DAX1 repression of SF-1 activated StAR promoter; 370,000 tested, 1.1% active; inhibition, % at 6.8 µM; HEK293T StAR-luciferase reporter, SF-1/DAX-1 repression relief;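 active means inhibition above the mean over all tested compounds plus 3 SD, cut at about 3.6% in these data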;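 further: higher inhibition means more luminescence from relief of DAX-1 repression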
DAX1 inh-2: NR0B1 (DAX1) inhibition; inhibition, % at 6.75 µM; P51843; 340,000 tested, 0.99% active; AID 504766; HEK293 Gal4-DAX1 luciferase reporter, luminescence;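 active means inhibition above the mean over all tested compounds plus 3 SD, cut at about 4.2% in these data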;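 further: inhibition shows as a rise in luminescence from relieved DAX1 repression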
Numbers stand for hits; n = inactive; x = no result shown. Only some compounds are listed: those with a hit (about 5.7% of all), similar ones and a draw of the others.

SMILES	AHR activator	hcDAF-12 act	hgDAF-12 ag	ssDAF12 agonist	DAX1 inh-1	DAX1 inh-2
CCOC(=O)CSc1nc2ccc(N)cc2s1	n	n	n	n	n	n
Cc1ccc(C(=O)/C=C/c2cn(CN3CCN(C)CC3)c3ccccc23)cc1	n	n	12.7	n	n	n
COc1ccccc1NS(=O)(=O)c1ccc(C)c(NC(=O)NCCCl)c1	n	n	n	n	n	4.4
CCOC(=O)CC[C@@]1(C(=O)OCC)C[C@@H](CC(=O)NCCc2ccccc2OC)C(=O)N2CCCC=C21	x	n	n	n	n	x
CC(C)(C)Cc1c(-c2ccc(Br)cc2)nc2ccc(Br)cn12	x	n	n	n	n	n
Nc1nc(N)c2c(n1)CCCC2	n	n	n	n	n	n
O=[N+]([O-])c1cccnc1NCCc1c[nH]c2ccccc12	n	n	12.3	1.0	n	n
CN(C)CCn1c2c(c(SCC(=O)NCc3ccccc3)nc1=O)CCCC2	n	n	n	n	n	n
Cn1c(=NC(=O)c2ccc(S(=O)(=O)N3CCCc4ccccc43)cc2)sc2cc(S(C)(=O)=O)ccc21	n	n	n	n	n	n
CCOC(=O)c1c(S(=O)(=O)NCC(=O)Nc2ccc(F)cc2F)c(C)n(C)c1C	n	n	n	n	n	n
COc1ccc2oc(C(=O)N3CCCc4ccccc43)c(C)c2c1	n	n	n	n	4.3	n
COc1cc2cc(CN(Cc3cccs3)C(=S)Nc3ccc(C)cc3)c(=O)[nH]c2cc1OC	49.8	n	n	n	n	n
O=C(Nc1ccccc1)Nc1ccccc1	x	n	12.5	n	n	n
C/C(=N\Nc1ccc(Cl)c(C(=O)O)c1)c1ccc[nH]1	n	6.4	n	n	n	n
Cc1ccc(C2NC(=O)c3[nH]nc(-c4ccccc4)c32)cc1 (configuration not stated)	x	n	n	n	n	x
CCCCOc1c(Br)cc(CNCCCN2CCOCC2)cc1OC	n	n	n	n	n	n
Cc1ccccc1C(=O)c1cccn1CC(=O)NC1CCCC(C)C1C (configuration not stated)	n	n	n	n	n	n
CC1CCc2c(sc(Nc3nc4c(F)cccc4s3)c2C(N)=O)C1 (configuration not stated)	56	n	n	n	n	n
Nn1c(SCc2ccc(Br)cc2)nnc1-c1n[nH]c2c1CCC2	x	n	n	n	n	x
O=C(c1cccnc1)N1CCC2CC1c1c(Cl)cccc12 (configuration not stated)	x	n	n	n	n	n
Cc1cccc(NC(=O)C(=O)NCc2ccccn2)c1	n	n	n	n	n	4.3
CCCCc1nc2cc(C(=O)NC(C)c3cnn(C)c3)ccc2o1 (configuration not stated)	n	n	n	n	3.8	n
O=C(c1ccccc1Cl)N1CCSCCS1(=O)=O	x	n	n	n	n	x
COc1cc(C(C[N+](=O)[O-])c2c(C)cc3ccccn23)ccc1O (configuration not stated)	n	n	n	n	n	4.4
CCc1cccc(C)c1NC(=O)CN1C(=O)c2ccccc2S1(=O)=O	n	n	n	n	n	n
SMILES	AHR activator	hcDAF-12 act	hgDAF-12 ag	ssDAF12 agonist	DAX1 inh-1	DAX1 inh-2
Nc1cc(C(F)(F)F)cc2c1SCC(=O)N2	n	n	n	n	n	n
CCn1nc(NC(=O)c2cccnc2)c2cc3ccccc3nc21	63.7	n	n	n	n	n
C=C(C)CNC(=O)CCc1nnc(Cc2cccc(C(F)(F)F)c2)o1	n	n	n	1.0	n	n
Cc1ccc(CSc2ncn(-c3ccccc3)n2)cc1	n	n	n	n	n	4.2
COc1ccccc1/C=C/C(=O)c1ccc(Cl)cc1	91	n	n	n	n	n
O=C(Oc1ccc[nH]c1=O)c1ccc(F)cc1	x	n	n	n	n	n
COC(=O)c1sc(NC(=O)CSc2nnnn2C)nc1C	n	5.6	n	n	n	n
Fc1ccccc1CN1CCC(Cc2ccccc2)CC1	n	n	n	n	n	n
Cc1cccc(OCCNC(=O)c2cncc(Br)c2)c1	n	n	n	3.3	n	n
CCOc1ccccc1NC(=O)c1cc2ccccc2oc1=O	n	n	n	n	n	n
O=C(Nc1ccn(CCCNCc2cccc3ccccc23)c(=O)n1)OCc1ccccc1	x	n	n	n	n	n
Cc1ccc(C(=O)Nc2ccccc2-c2ccccc2)cc1[N+](=O)[O-]	n	n	n	n	n	n
[O-]c1n[n+](-c2ccc(Cl)cc2)cc2ccccc12	n	n	n	n	n	n
O=C1CS/C(=N\NC(=O)c2ccccc2)N1	n	n	n	n	n	x
COC(=O)CSc1nc2cc3c(cc2cc1C)OCO3	n	n	n	n	n	n
CCCOc1ccccc1N/C(N)=N/c1nc(C)cc(C)n1	56	n	n	n	n	n
CCc1ccc(-n2cc(-c3ccc([N+](=O)[O-])cc3)[nH]c2=S)cc1	n	n	n	n	n	n
CN(NC1OC(=O)c2ccccc21)c1ccccc1[N+](=O)[O-] (configuration not stated)	n	n	n	n	n	8.0
O=c1cc(C(F)(F)F)[nH]c(=S)n1-c1ccccc1	n	n	n	n	n	n
Cc1cccc2cc(CN(Cc3ccccc3)C(=S)NCCCN(C)C)c(=O)[nH]c12	n	n	n	n	n	5.4
CC1CCCCC12NC(=O)N(CC(=O)N1CCc3ccccc31)C2=O (configuration not stated)	n	5.8	n	n	n	n
FC(F)(F)c1nc(N2CCN(c3ccccc3)CC2)nc2c1CCCCC2	65	n	n	n	n	n
C#CCSc1ncc(-c2ccccc2)cn1	n	n	13	1.9	n	n
c1ccc(-c2nnc(-c3ccco3)o2)cc1	n	5.8	10.6	n	n	n
Clc1ccc(-n2nnc(-c3cccnc3Cl)n2)cc1Cl	n	n	n	n	n	n
CC(=O)n1cc(Nc2ccccc2C(=O)O)c2ccccc21	n	n	n	0.9	n	n
COc1ccccc1NC(=O)N(C)C[C@H]1Oc2ncc(Br)cc2C(=O)N([C@H](C)CO)C[C@H]1C	x	n	n	1.1	n	4.7
N#C/C(=N\Nc1cccc2ccccc12)c1nnc2n1CCCCC2	54	n	n	n	n	n
Cc1ccc(OCC(=O)OCc2nc3scc(-c4ccccc4)c3c(=O)[nH]2)cc1C	n	n	n	n	n	n
COc1cccc(/C=C/C(=O)OCC(=O)c2ccccc2)c1OC	n	6.1	13	n	n	n

Assay outcomes from PubChem BioAssay.
